Experimental findings from the supplement of paper PMC7530171 are described below.

Each structure is given as a SMILES string. ± gives the standard deviation.

The assay has as its system THP-1. Put plainly: THP-1 cell loss relative to DMSO control; higher = more host cell loss (toxicity); extreme values may be limits of the assay. The settings on record: 10 µM; 4 days; infection: M. tuberculosis H37Rv. Here is the method: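 OICR kinase inhibitor library screened in duplicate at 10 uM against M. tuberculosis-infected THP-1 macrophages, 4 days at 37 C. THP-1 cell loss (cytotoxicity or loss of adherence) was quantified from Hoechst-stained nuclei counts by high-content imaging and normalised to the 1% DMSO control; 100 = complete loss of host cells.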
For `CN[C@@H]1C[C@H]2O[C@@](C)([C@@H]1OC)n1c3ccccc3c3c4c(c5c6ccccc6n2c5c31)C(=O)NC4` [Staurosporine], the THP-1 cell loss came out at 100%.
With `C/C(O)=C(\C#N)C(=O)Nc1cc(Br)ccc1Br` the figure was 4 ± 5.7%; with `COc1ccc2c(c[n+](C)c3c4cc5c(cc4ccc23)OCO5)c1OC` [Chelerythrine chloride], 100%; with `COC(=O)[C@@]1(O)C[C@H]2O[C@]1(C)n1c3ccccc3c3c4c(c5c6ccccc6n2c5c31)C(=O)NC4`, 100%.
With `COc1ccc2c(c1)/C(=C/c1cnc[nH]1)C(=O)N2` the figure was 53.2 ± 9.3%.
Under `O=C1Nc2ccc3ncsc3c2/C1=C/c1cnc[nH]1` [Imidazolo-oxindole PKR inhibitor C16] stands 100%.
In turn, `O=C1NC(=O)c2c1c1c3ccccc3n3c1c1c2c2ccccc2n1[C@H]1CC[C@@H]3O1` returned a THP-1 cell loss of 100%.
The compound `Cn1cc(C2=C(c3cn(C4CCN(Cc5ccccn5)CC4)c4ccccc34)C(=O)NC2=O)c2ccccc21` [Enzastaurin] yielded a THP-1 cell loss of 52.5 ± 67%.
`O=C1NC(=O)c2c1c1c3ccccc3[nH]c1c1[nH]c3ccccc3c21` [Arcyriaflavin A] returned a THP-1 cell loss of 75.7 ± 34%.
Compound `N#C/C(=C\c1ccc(O)c(O)c1)C(N)=S` gave a THP-1 cell loss of 11.5 ± 1.3%.
Under `Cc1ccccc1-n1c(Cn2cnc3c(N)ncnc32)nc2cccc(C)c2c1=O` stands 5.83 ± 8.2%; under `O=c1[nH]c2ccc(Cl)cc2c(N[C@@H]2CN3CCC2CC3)c1-c1nc2ccccc2[nH]1`, 100%.
Under `CC(=O)c1c(O)c(C)c(O)c(Cc2c(O)c3c(c(C(=O)/C=C/c4ccccc4)c2O)OC(C)(C)C=C3)c1O` [Rottlerin] stands 71.2 ± 41%.
With `Cc1n[nH]c2ccc(-c3cncc(OC[C@@H](N)Cc4c[nH]c5ccccc45)c3)cc12` the figure was 100%.
`COC[C@H]1OC(=O)c2coc3c2[C@@]1(C)C1=C(C3=O)[C@@H]2CCC(=O)[C@@]2(C)C[C@H]1OC(C)=O` [Wortmannin] had a THP-1 cell loss of 45.8 ± 7.5%.
In turn, `CCn1cnc2c(Nc3cccc(Cl)c3)nc(N[C@@H]3CCCC[C@@H]3N)nc21` registered a THP-1 cell loss of 100%.
Under `C[C@]12O[C@H](C[C@]1(O)CO)n1c3ccccc3c3c4c(c5c6ccccc6n2c5c31)CNC4=O` [Lestaurtinib] stands 100%; under `NC(=S)N/N=C/c1coc2ccccc2c1=O.[Cl][Cu][Cl]`, 16.3 ± 5.1%.
